The whole screen tested about 38,000 compounds, of which about 1,200 (3.2%) showed an effect of 50% or more. The median lay at about -58%. The sample holds strong results, similar compounds and a random draw of the others, so the mix is not that of the screen.

The assay relates to Plasmodium falciparum. Kind of assay: Calibr Malaria Delayed Death Assay SOP. Format: functional, organism-based. Further details: scale not given: in the data most compounds retested in dose-response had high values. Conditions: concentration 4.99e-06 (unit not given; other assays of the set use mol/L).
Regarding `O=S(=O)(c1ccccc1)N1CCC[C@]2(C[C@@H](OCC3CC3)CO2)C1`, the “Percent Effect” value was -64.42%.

Regarding `COCCCNC(=O)c1c[nH]c2ccc(OC)cc12`, the “Percent Effect” value was -47.08%. For `Cc1cc(C)cc(CN2CCN(Cc3cc(C#N)n(C)c3)CC2=O)c1` the value was 14.32%. With `Cc1noc(Cl)c1CCC(=O)N1CCN(c2cnccn2)CC1` the figure was -135.5%; with `Cc1c(CN2C[C@H](O)[C@@H](N3CCOCC3)C2)[nH]c2ccc(F)cc12`, -95.14%. For `CC(NCC1CCN(CCO)CC1)c1ccc(C(F)(F)F)cc1` (centres undefined) the value was 88.54%; for `CCOCC1CN(Cc2ccc(OC)cc2)Cc2nn(CC3CC3)cc21.O=C(O)C(F)(F)F` (centres undefined), -47.96%; for `Cc1noc(C)c1CNCC1CCN(CC(O)c2ccccc2)CC1` (centres undefined), 41.75%.

`CCSc1ccccc1C(=O)NCCN1CCC(c2cccs2)CC1`: the “Percent Effect” value was 28.22%. As to `COc1ccc(C(NCc2cccc(C#N)c2)C(C)C)cc1` (centres undefined), the “Percent Effect” value is on record as -12.81%. `Cc1cc(C)nc(NC2CCC(=O)N(C)C2)n1` (centres undefined): the “Percent Effect” value is -38.75%. For `Cc1nc2ccccc2nc1CN1CCOC(Cn2cccn2)C1` (centres undefined), the “Percent Effect” value was -57.9%. Turning to `Cn1c(CN2CCCCC2)cc(=O)c(O)c1CN1CCCCC1`, the “Percent Effect” value is on record as 81.24%.

With `CCN1Cc2cc(F)ccc2N(C(=O)C2CCC2)CCC1=O`, the “Percent Effect” value was -44.87%. For `COc1ccc(CNC(=O)c2ccc(Cl)cc2F)cc1C(=O)O` the value was -124.3%; for `Cc1noc(C)c1CN1CCN(CCN(C)C)c2ncccc2C1.O=C(O)C(F)(F)F.O=C(O)C(F)(F)F.O=C(O)C(F)(F)F`, 19.65%; for `Cc1cnc(C(=O)N2CC[C@@H]3CN(c4ncccn4)CCO[C@@H]3C2)cn1`, -80.08%.

Take `O=C1CC2(CCN(Cc3ccsc3)C2)CN1c1ccc2c(c1)OCO2` (centres undefined): the “Percent Effect” value is listed as -25.08%. For `c1ccc(CN2CCCC2)c(CNc2cncc3nnnn23)c1` the value was 60.42%; for `CC(NC(=O)N1CCN(c2cccs2)CC1)c1ccc(C#N)cc1` (centres undefined), 61%. Turning to `COc1ccc(-c2csc3c2c(N)nc(=O)n3CCN(C)C)cc1`, the “Percent Effect” value is on record as -27.97%. On to `COc1cc(CN2CCCC2)ccc1Oc1ccc2c(c1)CC(CN)O2` (centres undefined), for which the “Percent Effect” value is 58.6%. Regarding `CCc1c(C)sc2ncnc(N3CCN(C4CCOCC4)CC3)c12`, the “Percent Effect” value is listed as 31.3%. For `CC(NC(=O)NCc1cscn1)c1ccc(N2CCOCC2)cc1` (centres undefined), the “Percent Effect” value is reported as -60.07%.

`O=C(c1ccc(F)c(Br)c1)N1CCCN2CCCC2C1` (centres undefined): the “Percent Effect” value is on record as 22.61%. With `O=C(O)C(F)(F)F.O=C(O)C(F)(F)F.c1cncc(-c2ccc3c(c2)CCC32CCN(Cc3nccs3)CC2)c1` the figure was 47.52%; with `c1ccc(OCCNC2CCN(c3ncccn3)CC2)cc1`, -18.18%. For `CCCc1cc(CNC(=O)Cc2cc(C)no2)on1` the value was -176%; for `O[C@H]1[C@H](NCCc2cnccn2)c2ccccc2C12CCNCC2`, -10.61%.

The values are drawn from ChEMBL document CHEMBL3988442, “University of Dundee, Small-Polar-MMV Screening Library” (2021).
